TDP1 block: inhibitors of human tyrosyl-DNA phosphodiesterase TDP1 | 350,000 compounds, 0.28% hits | Potency, µM (doses to about 130 µM), usual class: inhibitors | recombinant TDP1, AlphaScreen DNA substrate cleavage | AID 485290; further: nearly all actives have a fitted effect of over 40% in size
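E. coli-derived human Tdp1, 1 nM final. Cpd preinc 15 min RT; substrate 15 nM final, 5 min RT; AS bead mix 10 ug/ml final, 10 min RT. Signal loss = tyrosine-FITC cleavage. No-enzyme wells = max signal.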
HP1b chromo inh: inhibitors of HP1-beta chromodomain binding to methylated histone tails | AlphaScreen HP1-beta / biotin-H3K9me3 peptide binding | 390,000 compounds, 0.56% hits | Potency, µM (highest dose often 114 µM), actives largely listed as inhibitors | P83916 | AID 540317; further: nearly all actives have a fitted effect of over 70% in size
Target sequence (P83916 whole entry, looked up): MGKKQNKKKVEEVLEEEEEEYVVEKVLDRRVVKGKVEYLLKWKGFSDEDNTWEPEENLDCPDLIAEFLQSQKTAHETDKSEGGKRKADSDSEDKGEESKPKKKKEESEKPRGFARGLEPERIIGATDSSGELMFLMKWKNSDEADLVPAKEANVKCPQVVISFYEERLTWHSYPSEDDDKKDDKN
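HP1-beta protein (50 nM final) preincubated 30 min at room temperature with biotinylated H3(1-18)K9me3 peptide (50 nM) in PBS pH 7.4, 0.01% Tween-20, then compound added for 30 min. AlphaScreen streptavidin donor/nickel chelate acceptor beads (10 ug/mL final), 30 min dark, luminescence read.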
BAZ2B block: blocks human BAZ2B | Q9UIF8 | Potency, µM (top dose mostly 114 µM), actives largely listed as inhibitors | AlphaScreen BAZ2B-H3K14Ac peptide displacement | AID 504333 | 360,000 compounds, 4.4% hits; further: nearly all actives have a fitted effect of over 60% in size
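AlphaScreen luminescence quantifies BAZ2B engagement of H3K14Ac peptide; the protein and biotinylated peptide are both at 50 nM final, buffer PBS pH 7.4 with 0.01% Tween-20, all steps at room temperature.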
Sfp PPTase inh: inhibitors of Bacillus subtilis Sfp phosphopantetheinyl transferase. Biochemical Sfp PPTase activity, qHTS. Potency, µM, actives largely listed as inhibitors. 310,000 compounds, 3.5% hits. AID 1490;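 further: the enzyme is Sfp with the accession as filed and its product quenches rhodamine fluorescence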
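Compounds were incubated with enzyme (final 15 nM) for 15 min at room temperature before substrate addition started the reaction. Fluorescence at 525 nm excitation, 598 nm emission was recorded immediately and after 30 minutes.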
G9a inh: inhibitors of human histone lysine methyltransferase G9a | Q96KQ7 | Potency, µM (highest dose often 102 µM), most hits filed as inhibitors | 350,000 compounds, 8.8% hits | G9a H3K9 monomethylation, AlphaScreen, 2 h; further: nearly all actives have a fitted effect of over 75% in size
Target sequence (Q96KQ7 913-1193 limits assumed): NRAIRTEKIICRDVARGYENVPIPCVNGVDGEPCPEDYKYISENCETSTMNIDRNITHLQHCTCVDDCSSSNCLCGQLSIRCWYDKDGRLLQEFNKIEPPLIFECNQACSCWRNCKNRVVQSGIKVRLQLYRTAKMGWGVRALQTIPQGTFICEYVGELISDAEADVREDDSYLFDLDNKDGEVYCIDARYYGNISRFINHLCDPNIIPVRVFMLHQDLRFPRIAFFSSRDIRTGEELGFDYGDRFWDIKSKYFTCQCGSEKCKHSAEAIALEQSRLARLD
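Readings reflect AlphaScreen signal from monomethyl-H3K9 antibody detection. HMT at 20 nM; substrate b-H3K9 500 nM; cofactor SAM 20 uM; 2 h RT reaction; compounds tested as titrations in qHTS with 15 min preincubation.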
JMJD2A Tudor: blocks the human JMJD2A Tudor domain. O75164. AlphaScreen JMJD2A-Tudor / H3K4me3 peptide binding. Potency, µM (titrated, usually from 114 µM), most hits filed as inhibitors. 390,000 compounds, 4.4% hits; further: nearly all actives have a fitted effect of over 50% in size
Numbers stand for hits; . = inactive; ? = inconclusive; / = no result given; [ ] = another dose, or the depositor's remark. Hits are enriched below; roughly 12% of the tested compounds scored in any of these assays. The call rests on the fitted dose curve; in most records, active means well fitted curve in the direction sought with a large enough effect; inconclusive means small, poorly fitted or top-dose-only effect, or another doubt; inactive means no such curve, though single readings can be large; an effect the other way counts as inactive or inconclusive.

SMILES	TDP1 block	HP1b chromo inh	BAZ2B block	Sfp PPTase inh	G9a inh	JMJD2A Tudor
Cc1ccccc1OCC(=O)Nc1ccc(OCc2cc(=O)n3ccccc3n2)cc1	.	.	.	/	.	.
Cc1cc(/C=C2\SC(=O)NC2=O)c(C)n1-c1ccc(N(C)C)cc1	/	.	.	.	.	.
Cc1cc2ccccn2c1C(=O)c1ccc(C#N)cc1	/	.	?	.	?	.
S=c1[nH]ccn1-c1cccc(Cl)c1Cl	/	.	.	.	5.62µM	15.8µM
CC[C@]1(O)C[C@@H]2CN(CCc3c([nH]c4ccccc34)[C@@](C(=O)OC)(c3cc4c(cc3OC)N(C)C3[C@]45CCN4CC=C[C@](CC)(C45)[C@@H](OC(C)=O)[C@]3(O)C(=O)OC)C2)C1 (stereo not given in full)	.	/	/	.	14µM	/
COc1ccccc1NC(=O)CCN1CCN(C)CC1	.	.	.	.	50µM	.
O=C1C2C3C=CC(C3)C2C(=O)N1CNc1ccc(O)cc1 (stereo not given)	.	/	45µM	56µM	2.2µM	/
COCCCNC(=S)Nc1cc2oc3ccccc3c2cc1OC	.	.	?	.	.	.
CCN1CCCC1Cn1cnc2c([nH]c3cccc(Cl)c32)c1=O (stereo not given)	.	.	.	.	32µM	.
O=C(OCCCN1CCOCC1)c1ccc(O)c(O)c1	.	.	.	?	13µM	32µM
O=C(CCCCCN1C(=O)c2cccc3cccc(c23)C1=O)NO	.	/	/	.	.	/
O=C(O)CC1S/C(=N\N=C2\C(=O)Nc3ccccc32)N(c2ccc(O)cc2)C1=O (stereo not given)	/	.	.	.	.	.
CC(C)(C)OC(=O)N1CCC(c2c(C(=O)NCC3CCN(C4CCCC4)C3)cnn2-c2ccccc2Cl)CC1 (stereo not given)	.	.	.	.	71µM	.
COc1ccc(CNC(=O)Nc2cccs2)cc1OC	.	.	.	25.1µM	12.6µM	.
O=C(Nc1ccc2oc(-c3ccc4ccccc4c3)nc2c1)c1ccccc1F	.	.	.	/	.	.
COCCCNC(=O)c1ccc2c(=O)n(CC3CCCO3)c(=S)[nH]c2c1 (stereo not given)	.	.	?	.	.[12.7 µM]	20µM
Cc1cc(C)n2ncc(C(=O)NCC(C)C)c2n1	/	/	/	/	/	.
Cc1ccc(NS(=O)(=O)c2ccc(OCC(=O)NCC3CCCO3)cc2)cc1 (stereo not given)	.	.	.	.	.	50.1µM
COc1ccc(CCC(=O)OCC(=O)Nc2c(C)nn(-c3ccccc3)c2C)cc1	/	.	.	/	.	.
CCOc1cc(/C=C2\SC(=O)N(CC(=O)Nc3ccccc3F)C2=O)cc([N+](=O)[O-])c1O	.	35µM	40µM	.	16µM	.[11.4 µM]
C[n+]1cccc2c(Br)ccc([O-])c21	.	.	.	56µM	/	.
COc1cc(SC)ccc1C(=O)N(CC(=O)Nc1ccccc1Br)Cc1ccco1	.	.	.	/	39.8µM	.
O=C1[C@H]2[C@H](ON3CCCC[C@H]23)C(=O)N1c1cccc(C(F)(F)F)c1	.	.	.	.	.	.
O=C(C[n+]1cccc2ccccc21)c1ccc([N+](=O)[O-])cc1	.	.	.	.	?	28µM
COc1ccc(C(=O)Nc2ncc3c(n2)CC(c2ccco2)CC3=O)cc1 (stereo not given)	.	.	.	50µM	?	.
SMILES	TDP1 block	HP1b chromo inh	BAZ2B block	Sfp PPTase inh	G9a inh	JMJD2A Tudor
COc1ccccc1NCC(=O)N/N=C(\C)c1cccs1	.	?	?	.	.	35µM
Cc1ccccc1CC(=O)N1CCCC1	.	.	.	.	.	.
O=C1NC(=S)S/C1=C\c1ccc2ccccc2c1	/	.	50µM	.	.	?
Cc1ccc(N=Nc2c(C)[nH]n(-c3ccccc3)c2=O)c(C)c1	.	22µM	.	.	.	11µM
CCOC(=O)c1ccccc1NC(=O)CSc1ccc(-c2ccccn2)nn1	.	.	2.8µM	.	/	16µM
O=C(CN(c1ccccn1)S(=O)(=O)c1ccccc1)N/N=C/c1cccc([N+](=O)[O-])c1	.	.	?	.	?	.
CC1CCN(C(=O)Cn2cc(SCC(=O)Nc3ccccc3C(F)(F)F)c3ccccc32)CC1	.	.	.	/	.	.
CC(C)CCCCCCCCCCCCC(=O)NCC(=O)NC1C(C)OC(Nc2ncnc3nc[nH]c23)C(O)C1O (stereo not given)	/	.	/	/	/	.
Cc1ccc2sc(C)[n+](CCCS(=O)(=O)[O-])c2c1	.	.	.	2.8µM	?	.
CC1CCN(C(=O)C2CCN(CCCc3ccccc3)CC2)CC1	.	/	?	.	14.1µM	/
Cc1cc(C(F)F)n2nc(C(=O)Nc3sc4c(c3C#N)CCC4)nc2n1	.	?	?	?	50µM	.
CNC(=O)COc1coc(CN2CCN(c3ccccc3OC)CC2)cc1=O	.	.	.	.	.	.
N#Cc1c(N2CCCC(O)C2)nc(N)c2c(N)nc3c(c12)CC(=O)N3C12CC3CC(CC(C3)C1)C2 (stereo not given)	.	?	?	?	?	56.2µM
CCCc1cc(=O)[nH]c(SCC(=O)C(C)(C)C)n1	.	.	.	.	71µM	.
CNC(=O)CSc1nc2[nH]ncc2c(=O)[nH]1	.	.	.	.	.	.
CN1/C(=C\C=N\O)C(C)(C)c2ccccc21	.	.	.	.	.	.
Cc1ccccc1OCC(=O)OCC(=O)Nc1ncc(Cl)c(C)c1Cl	.	.	56.2µM	/	.[2.33 µM]	?
c1coc(-c2ccnc(-n3cccc3)n2)c1	.	.	.	.	?	.
COc1ccc(C2CC(=O)c3cc(-c4nc(-c5ccc(Cl)cc5)cs4)c(=O)[nH]c3C2)cc1OC (stereo not given)	.	.	?	/	.	.
CC(=O)Nc1ccc(NC(=O)COC(=O)c2c(-c3ccccc3)noc2C)cc1	.	.	.	/	.[12.7 µM]	.
O=C(NCCc1ccccc1)c1nc(-c2ccc(Cl)cc2)n2c1CCCCC2	.	.	25µM	/	14µM	22µM
O=C1CS/C(=N/N=C2CCCC2)N1	.	.	79µM	.	?	.
CCCc1nnc2n1N=C(c1ccc(C)cc1)CS2	.	.	.	.	79.4µM	.
Cc1ccc(S(=O)(=O)CCC(=O)Nc2ccc(Br)cc2)cc1	/	.	.	.	?	.
